# Experimental data as given in PubChem BioAssay (NCI).
# Where “and” joins values, the source holds several entries; their conditions need not be identical. Equal values may be shown once. About 83,000 compounds went through this panel and 20% of them were active in at least one assay; those are over-represented in the sample as a whole.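 Note: values are percent growth. 100 is the growth of untreated cells, values between 100 and 0 indicate rising inhibition; between -100 and 0 indicates cell death.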 Calls of active or inactive are those of the source. Rule for the calls: active = growth percent below 10; inactive = the rest.
# Key:
# Experiment in all cases: NCI-60 one-dose screen, 48 h (100 = growth as untreated, 0 = no growth, -100 = all killed)
# Settings in all cases: 10 µM unless noted
# T-47D breast = tested on: T-47D breast
# BT-549 breast = tested on: BT-549 breast
# MDA-MB-435 melanoma = tested on: MDA-MB-435 melanoma
# SW-620 colon = tested on: SW-620 colon
# HCT-116 colon = tested on: HCT-116 colon
# HCC-2998 colon = tested on: HCC-2998 colon
# KM12 colon = tested on: KM12 colon
# MCF7 breast = tested on: MCF7 breast
Structure (SMILES),growth (T-47D breast),growth (BT-549 breast),growth (MDA-MB-435 melanoma),growth (SW-620 colon),growth (HCT-116 colon),growth (HCC-2998 colon),growth (KM12 colon),growth (MCF7 breast)
CC1=CC(=O)c2cccc(NC3=NCCO3)c21,90.3% (inactive),101% (inactive),98.4% (inactive),95.2% (inactive),97.9% (inactive),104% (inactive),97.7% (inactive),
Cc1c(O)nc(N)[nH]c1=O,114% (inactive),116% (inactive),103% (inactive),102% (inactive),103% (inactive),92.8% (inactive),,
CC(C)(C(=O)c1cccnc1)c1cccnc1,96.2% (inactive) and 111% (inactive),103% (inactive) and 136% (inactive),98.6% (inactive) and 122% (inactive),,108% (inactive) and 111% (inactive),102% (inactive),,102% (inactive) and 93.8% (inactive)
Cc1ccc([N+](=O)[O-])cc1Br,89.1% (inactive),110% (inactive),85.6% (inactive),91.8% (inactive),90.8% (inactive),117% (inactive),103% (inactive),
CCN(CC)CCNC(=O)c1ccc(NCN2C(=O)NC(c3ccccc3)(c3ccccc3)C2=O)cc1,117% (inactive) and 95.2% (inactive),107% (inactive) and 120% (inactive),94.6% (inactive) and 103% (inactive),105% (inactive) and 106% (inactive),104% (inactive) and 95.1% (inactive),102% (inactive) and 125% (inactive),106% (inactive) and 101% (inactive),
O=C(NC(=O)c1ccc(F)c(Cl)c1)NC1CC1,91.8% (inactive),107% (inactive) and 109% (inactive),114% (inactive) and 102% (inactive),104% (inactive) and 100% (inactive),104% (inactive) and 105% (inactive),96.2% (inactive) and 106% (inactive),105% (inactive) and 101% (inactive),
O=S(=O)(O)c1ccc2cc(O)ccc2c1,102% (inactive),105% (inactive),107% (inactive),99.9% (inactive),108% (inactive),109% (inactive),110% (inactive),
N=C(N=C(N)N)N1CCOCC1,91.2% (inactive) and 95.4% (inactive),115% (inactive) and 103% (inactive),108% (inactive) and 106% (inactive),96.3% (inactive) and 103% (inactive),104% (inactive) and 96.4% (inactive),109% (inactive) and 97.1% (inactive),105% (inactive) and 100% (inactive),
NNc1ncnc2cccc(Cl)c12,90.6% (inactive),112% (inactive),115% (inactive),104% (inactive),98.1% (inactive),104% (inactive),106% (inactive),
O=c1[nH]c(=O)n(C2OC(CO)C(O)C2O)cc1I (centres undefined),105% (inactive) and 100% (inactive),143% (inactive) and 108% (inactive),106% (inactive) and 95% (inactive),101% (inactive),109% (inactive) and 95.8% (inactive),109% (inactive) and 95.8% (inactive),109% (inactive) and 100% (inactive),
OC1CCCN(Cc2ccccc2)C1 (centres undefined),94.9% (inactive),112% (inactive),107% (inactive),107% (inactive),103% (inactive),116% (inactive),107% (inactive),
CCCCCCCCCCCCCCCCC(=O)O,104% (inactive),112% (inactive),109% (inactive),105% (inactive),101% (inactive),96.8% (inactive),105% (inactive),
CN(C)c1ccc(C(=N)c2ccc(N(C)C)cc2)cc1,16.9% (inactive) and 33.1% (inactive),70.1% (inactive) and 40.6% (inactive),-7.96% (active) and -36.7% (active),9.98% (active) and 17.7% (inactive),18.5% (inactive) and 11.9% (inactive),52.4% (inactive) and 48% (inactive),14.4% (inactive) and 18.7% (inactive),
Nc1nc(N)c2cc(S(=O)(=O)c3ccccc3)ccc2n1,72.7% (inactive) and 59% (inactive),81.4% (inactive) and 54.6% (inactive),33.5% (inactive) and 31% (inactive),21.8% (inactive) and 25.3% (inactive),16.3% (inactive) and 13.4% (inactive),30.6% (inactive),32.5% (inactive) and 28.7% (inactive),
O=C(O)/C=C/C=C/c1ccccc1,100% (inactive) and 105% (inactive),103% (inactive) and 107% (inactive),105% (inactive) and 111% (inactive),104% (inactive) and 103% (inactive),101% (inactive) and 96% (inactive),104% (inactive),105% (inactive) and 103% (inactive),
Clc1ccc2sc(-c3ccccc3)nc2c1,56.8% (inactive),109% (inactive),95.4% (inactive),72.2% (inactive),94.9% (inactive),103% (inactive),104% (inactive),
COc1ccc(CCN=Cc2ccc(Cl)cc2)cc1OC,97% (inactive),107% (inactive),113% (inactive),102% (inactive),104% (inactive),105% (inactive),102% (inactive),
C(#CCN1CCOCC1)CCCN1CCOCC1,105% (inactive) and 101% (inactive),99.5% (inactive) and 53.3% (inactive),102% (inactive) and 101% (inactive),109% (inactive) and 106% (inactive),105% (inactive) and 107% (inactive),99.6% (inactive) and 98.9% (inactive),105% (inactive) and 106% (inactive),
Nc1nc(=S)c2[nH]cnc2[nH]1,12.3% (inactive) and 5.25% (active),30.7% (inactive) and 19.5% (inactive),12.3% (inactive) and 5.49% (active),23.3% (inactive) and 15.9% (inactive),9.54% (active) and -8.26% (active),6.28% (active),10.1% (inactive) and 11.5% (inactive),
Clc1ccc2c(c1)N(C1CCCN(Cc3ccccc3)C1)c1ccccc1S2 (centres undefined),69% (inactive),61.2% (inactive),5.2% (active),,12.1% (inactive),23% (inactive),33.7% (inactive),18.4% (inactive)
N#Cc1ccc(/C=C/C(=O)c2ccccc2)cc1,88.3% (inactive) and 82.5% (inactive),98% (inactive) and 96.5% (inactive),84.4% (inactive) and 95.2% (inactive),,-97.4% (active) and -60.8% (active),110% (inactive) and 7.47% (active),-47.9% (active) and 15.7% (inactive),3.73% (active) and 34.9% (inactive)
COc1ccc([N+](=O)[O-])cc1OC,103% (inactive) and 102% (inactive),110% (inactive),109% (inactive) and 107% (inactive),,96.5% (inactive) and 102% (inactive),105% (inactive),,
O=C(O)C#Cc1ccc(Cl)cc1,90.7% (inactive),99.9% (inactive),106% (inactive),,102% (inactive),108% (inactive),104% (inactive),98.8% (inactive)
CCOC(=O)C(N)Cc1cc(I)c(O)c(I)c1 (centres undefined),105% (inactive) and 111% (inactive),109% (inactive) and 98.5% (inactive),105% (inactive) and 114% (inactive),,110% (inactive) and 95.3% (inactive),104% (inactive) and 96.6% (inactive),107% (inactive),107% (inactive) and 103% (inactive)
OCCSc1ccc(Cl)cc1,101% (inactive) and 72.3% (inactive),111% (inactive) and 94.7% (inactive),103% (inactive) and 106% (inactive),,110% (inactive) and 94.4% (inactive),106% (inactive) and 108% (inactive),117% (inactive) and 102% (inactive),106% (inactive) and 89.3% (inactive)
CCOC(=O)CN1CCC(C(=O)OCC)CC1,102% (inactive),105% (inactive),114% (inactive),,98.1% (inactive),103% (inactive),109% (inactive),103% (inactive)
N#Cc1c[nH]n2ccnc12,92.3% (inactive),98.3% (inactive),114% (inactive),,95.2% (inactive),113% (inactive),109% (inactive),102% (inactive)
O=C1c2ccccc2CN1c1ccccc1,95.8% (inactive),96.6% (inactive),97.9% (inactive),,91.7% (inactive),128% (inactive),101% (inactive),106% (inactive)
CNc1ccc(O)cc1,108% (inactive) and 101% (inactive),107% (inactive) and 103% (inactive),107% (inactive) and 101% (inactive),,108% (inactive) and 97.3% (inactive),124% (inactive) and 105% (inactive),112% (inactive) and 91.3% (inactive),94.9% (inactive) and 110% (inactive)
